Results: PubChem BioAssay (NCI)
“And” between values parts separate entries of the source, which are not always exact repeats. Equal values may be shown once. About 83,000 compounds went through this panel and 20% of them were active in at least one assay; those are over-represented in the sample as a whole.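 Testing used 96-well plates and a 48-hour single-concentration exposure. Example: -40 means 40% of the starting cells died.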 Unmarked numbers belong to inactive results. The source made the active and inactive calls. The calls were made as follows: active = growth percent below 10; inactive = the rest.

These molecules were tested on OVCAR-5 ovarian (assay: NCI-60 one-dose screen, 48 h (100 = growth as untreated, 0 = no growth, -100 = all killed)). Conditions: 10 µM unless noted.

SMILES	growth
Cc1cccc(C)c1Nc1nnc(-c2c[nH]c3ccccc23)o1	103%
COc1cc(CNC(=O)C[C@H](C)CCC=C(C)C)ccc1OCc1cn(-c2cccc(C(F)(F)F)c2)nn1	97.5%
CC1=C(C(=O)OCc2ccccc2)C(c2ccc(N(C)C)cc2)n2c(nc3ccccc32)N1 (stereo unspecified)	102%
CCc1ccc(SC2c3cc(OC)ccc3Oc3nc(N)c(C#N)c(N)c32)cc1 (stereo unspecified)	-4.3% (active)
CCCn1c(NC(=O)c2cccc(C(N)=O)c2)nc2cc(CN3CCCCC3)ccc21	99%
C/C(=N/O)c1ccc(NC(=O)CSc2nnc(-c3ccc(-c4nc5ccc(Cl)cc5[nH]4)cc3)o2)cc1	55.3%
CC[C@@]12CC(C(=O)OC)=C3Nc4cc5c(cc4[C@@]34CCN(C[C@H]3O[C@H]31)[C@@H]24)[C@@H]1[C@H](O5)[C@@H](O)[C@@]2(CC)CC(C(=O)OC)=C3Nc4cc(O)ccc4[C@@]34CCN1[C@@H]24	-74.7% (active)
N#Cc1c(-c2ccc(F)cc2)nc(SCc2ccccc2)nc1N1CCNCC1	-96.3% (active)

What follows are molecules tested on OVCAR-4 ovarian in the same assay as above. Conditions: 10 µM unless noted.

SMILES	growth
Cc1ccc(Cl)cc1NC(=O)N/C(N)=N/c1nc2ccccc2s1	-34.8% (active)
Nc1cc(-c2c[nH]c3ccc(Cl)cc23)nc2cc(-c3c[nH]c4ccccc34)nn12	19.8%
COc1cc(CNC(=O)C[C@H](C)CCC=C(C)C)ccc1OCc1cn(-c2ccc(Cl)c(Cl)c2)nn1	53.4%
C[C@@H](Nc1c(C#N)cnc2ccc(-c3cnc4[nH]ncc4c3)cc12)c1ccccc1	36.9%
COc1ccc(C2=NN(C(=O)[C@H]3[C@@H](c4ccco4)c4sc(=O)[nH]c4S[C@@H]3C)C(c3ccc4ccccc4c3)C2)cc1 (stereo partly specified)	49.2%
Cc1cc(C)c2[nH]c(=O)c(C(c3nnnn3Cc3ccc4c(c3)OCO4)N3CCN(C)CC3)cc2c1 (stereo unspecified)	108%
COc1ccc(NC(=O)N/N=C/c2c[nH]c3ccccc23)cc1	69.9%
COc1ccc2[nH]c(O)c(N=NC(=O)c3ccc4nc(-c5ccc(Cl)cc5)[nH]c4c3)c2c1	48.9%
Cc1ccc(O)cc1Nc1nc(SCCN2CCOCC2)nc2c1cnn2CC(Cl)c1ccc(Br)cc1 (stereo unspecified)	32.3%
CCOc1ccccc1[C@H]1C(C(=O)c2ccc(Cl)cc2)C2(N[C@@H]1c1ccccc1)C(=O)Nc1ccc(Br)cc12 (stereo partly specified)	13.7%
CC1(C)CC(=O)C2=C(C1)OC(N)=C(c1nc3ccccc3[nH]1)C2c1ccc(Cl)cc1 (stereo unspecified)	57.6% and 109%
COc1ccc(-c2cc(C(=O)N=Nc3c(O)[nH]c4ccc(Cl)cc34)c3ccccc3n2)cc1OC	116%
COc1ccc2c(c1)c(-c1cc(N)n3nc(-c4c[nH]c5ccccc45)cc3n1)cn2C	-29.8% (active)
Cc1ccc2c(c1)nc(-c1ccccc1)n2CC(=O)N=Nc1c(O)[nH]c2ccc(Cl)cc12	-71.3% (active)
CS(=O)(=O)Nc1cccc(-n2c(COc3ccc(OC(F)(F)F)cc3)nc3ccccc32)c1	84.9% and 104%
Oc1ccc(Cl)c(Nc2nc(SCCN3CCOCC3)nc3c2cnn3CC(Cl)c2ccc(Br)cc2)c1 (stereo unspecified)	31.7%
COc1ccccc1NC(=O)N/N=C/c1c[nH]c2ccccc12	61.2%
Nc1cccc(-n2c(COc3ccc(I)cc3)nc3ccccc32)c1	66.2% and 105%
O=C1CCC(N2C(=O)c3cccc(NCCCCCC(=O)N4CCN(c5ccc6nc7c(nc6c5C(F)(F)F)C(=O)c5ncccc5C7=O)CC4)c3C2=O)C(=O)N1 (stereo unspecified)	-83.4% (active)

SMILES	growth
OCCn1cc(-c2nc3ccc4[nH]ncc4c3c3c2CCCC3)cn1	64.2%
Cc1ccc(N=Nc2c(N)nn3c(-c4cc5cc(Br)ccc5oc4=O)ccnc23)cc1	102%
COc1ccc(C(=O)C[n+]2cccc3c4ccccc4ccc32)cc1	33.4%
CCCCCCCCCc1ccc(C(=O)Nc2cc(C)ccc2C(=O)OC)cc1	94.5%
Cc1nc(Nc2ccccn2)sc1C1=NNC(c2ccccc2F)C1 (stereo unspecified)	74.8%
NS(=O)(=O)c1ccc(Nc2nc(N/N=C/c3cc(Br)c(O)c(Br)c3)nc(Nc3ccccc3)n2)cc1	71.2%
C=CC(=O)Nc1ccc(C(=O)/C=C/c2ccc(N(C)C)cc2)c(O)c1	39%
CCCCCCCCc1ccc(C(=O)Nc2cccc(O)c2)cc1	78.8%
Clc1ccc(-c2nc3c4c(-c5ccccc5)c(-c5ccccc5)n(Cc5ccccc5)c4ncn3n2)cc1	16.4%
Nc1nn2c(-c3cc4cc(Br)ccc4oc3=O)ccnc2c1N=Nc1ccc(S(N)(=O)=O)cc1	100%
Cc1ccc(C(=O)Nc2cc(-n3ccnc3)cc(C(F)(F)F)c2)cc1-n1cc(-c2cnc3cccnn23)nn1	104%
Cc1cccc(C)c1Nc1nnc(-c2c[nH]c3ccccc23)o1	102%
COc1cc(CNC(=O)C[C@H](C)CCC=C(C)C)ccc1OCc1cn(-c2cccc(C(F)(F)F)c2)nn1	45.1%
CC1=C(C(=O)OCc2ccccc2)C(c2ccc(N(C)C)cc2)n2c(nc3ccccc32)N1 (stereo unspecified)	81.4%
CCc1ccc(SC2c3cc(OC)ccc3Oc3nc(N)c(C#N)c(N)c32)cc1 (stereo unspecified)	-13.3% (active)
CCCn1c(NC(=O)c2cccc(C(N)=O)c2)nc2cc(CN3CCCCC3)ccc21	90.2%
C/C(=N/O)c1ccc(NC(=O)CSc2nnc(-c3ccc(-c4nc5ccc(Cl)cc5[nH]4)cc3)o2)cc1	14.5%
CC[C@@]12CC(C(=O)OC)=C3Nc4cc5c(cc4[C@@]34CCN(C[C@H]3O[C@H]31)[C@@H]24)[C@@H]1[C@H](O5)[C@@H](O)[C@@]2(CC)CC(C(=O)OC)=C3Nc4cc(O)ccc4[C@@]34CCN1[C@@H]24	-39% (active)
N#Cc1c(-c2ccc(F)cc2)nc(SCc2ccccc2)nc1N1CCNCC1	-75% (active)
